The values below come from ChEMBL document CHEMBL3988442, “University of Dundee, Small-Polar-MMV Screening Library” (2021).

What all share (design): scale not given: direction of the effect not stated beside the values
Assay [1] deals with Protein translocase subunit SecA (Escherichia coli (strain K12)) (UniProt P10408). Nature of the assay: Assay to Identify E. coli SecA ATPase Inhibitors. Format: functional. Conditions: 30 µM.
Assay [2] concerns the target T1, Ubiquitin-activating enzyme e1, putative (Leishmania donovani (strain BPK282A1)) (UniProt E9BSI1).
T1 sequence (whole entry): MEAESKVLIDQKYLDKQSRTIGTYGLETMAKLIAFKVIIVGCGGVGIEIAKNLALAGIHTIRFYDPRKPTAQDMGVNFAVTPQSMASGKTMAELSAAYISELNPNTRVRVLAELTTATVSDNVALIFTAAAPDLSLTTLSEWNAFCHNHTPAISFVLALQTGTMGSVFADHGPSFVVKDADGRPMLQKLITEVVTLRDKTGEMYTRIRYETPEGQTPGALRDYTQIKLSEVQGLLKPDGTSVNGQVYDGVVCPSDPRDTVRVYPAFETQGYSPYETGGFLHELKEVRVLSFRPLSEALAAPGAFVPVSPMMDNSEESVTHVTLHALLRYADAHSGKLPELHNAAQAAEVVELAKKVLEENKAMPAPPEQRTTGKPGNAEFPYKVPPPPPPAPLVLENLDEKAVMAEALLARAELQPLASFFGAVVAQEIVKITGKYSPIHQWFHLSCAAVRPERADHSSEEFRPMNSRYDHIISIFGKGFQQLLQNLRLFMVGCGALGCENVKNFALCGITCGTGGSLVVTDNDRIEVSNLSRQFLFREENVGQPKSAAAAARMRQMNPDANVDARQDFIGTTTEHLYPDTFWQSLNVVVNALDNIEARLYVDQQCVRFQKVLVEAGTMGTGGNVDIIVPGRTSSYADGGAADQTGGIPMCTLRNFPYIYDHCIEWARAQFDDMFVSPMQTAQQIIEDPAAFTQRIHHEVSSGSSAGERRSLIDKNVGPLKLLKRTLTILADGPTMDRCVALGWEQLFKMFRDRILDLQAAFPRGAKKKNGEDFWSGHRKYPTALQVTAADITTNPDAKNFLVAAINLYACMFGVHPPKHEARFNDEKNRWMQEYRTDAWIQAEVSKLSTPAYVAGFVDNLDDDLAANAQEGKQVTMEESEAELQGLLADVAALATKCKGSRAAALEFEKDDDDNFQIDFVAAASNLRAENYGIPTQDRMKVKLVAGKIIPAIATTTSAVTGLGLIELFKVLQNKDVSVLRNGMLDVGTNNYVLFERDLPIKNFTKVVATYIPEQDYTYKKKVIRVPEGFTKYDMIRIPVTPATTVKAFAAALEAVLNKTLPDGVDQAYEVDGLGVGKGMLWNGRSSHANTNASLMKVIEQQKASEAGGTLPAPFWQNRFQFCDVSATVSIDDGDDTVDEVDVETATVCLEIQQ
Description: Leishmania donovani Ubiquitin Activating Enzyme (LdE1). The format is functional. Conditions: 30 µM.

For assay [3], the target named is Sialic acid-binding Ig-like lectin 9 (Homo sapiens) (UniProt Q9Y336). Description: Hs-Siglec9 ALPHAscreen SOP 20170721. Conditions: 10 µM. For orientation: Bead proximity is the source of the signal in Alpha formats.
Sequence of Sialic acid-binding Ig-like lectin 9 (Homo sapiens) (Q9Y336 whole entry): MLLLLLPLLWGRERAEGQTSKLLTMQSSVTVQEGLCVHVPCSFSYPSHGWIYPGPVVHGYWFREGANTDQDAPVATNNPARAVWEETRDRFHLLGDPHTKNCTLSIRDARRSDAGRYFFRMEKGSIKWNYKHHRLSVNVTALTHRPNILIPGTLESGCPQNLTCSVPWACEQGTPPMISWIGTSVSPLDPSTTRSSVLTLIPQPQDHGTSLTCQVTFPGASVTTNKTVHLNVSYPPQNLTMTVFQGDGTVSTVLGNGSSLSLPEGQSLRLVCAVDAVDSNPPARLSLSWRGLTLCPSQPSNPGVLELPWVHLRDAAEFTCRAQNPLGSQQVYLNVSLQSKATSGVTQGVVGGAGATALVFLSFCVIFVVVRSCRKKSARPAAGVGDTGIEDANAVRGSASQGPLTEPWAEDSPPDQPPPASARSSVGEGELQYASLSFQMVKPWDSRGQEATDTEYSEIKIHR
The next assay concerns Trypanosoma cruzi. Nature of the assay: Trypanosoma cruzi phosphomannomutase and mannose-1-phosphate guanylyltransferase assay. Format: functional. Conditions: 10 µM.
Assay [4] has as its target T2, Arginase-2, mitochondrial (Homo sapiens) (UniProt P78540).
T2 sequence (whole entry): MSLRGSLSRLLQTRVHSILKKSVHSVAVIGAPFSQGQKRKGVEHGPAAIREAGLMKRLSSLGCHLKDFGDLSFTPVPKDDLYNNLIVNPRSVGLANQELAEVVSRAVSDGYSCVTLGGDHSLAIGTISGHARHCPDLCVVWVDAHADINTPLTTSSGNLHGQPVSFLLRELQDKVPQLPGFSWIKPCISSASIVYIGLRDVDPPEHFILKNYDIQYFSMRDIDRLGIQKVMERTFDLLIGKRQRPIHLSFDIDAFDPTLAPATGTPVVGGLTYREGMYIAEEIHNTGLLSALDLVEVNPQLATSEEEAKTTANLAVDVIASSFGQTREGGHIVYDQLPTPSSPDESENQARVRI
Description: in vitro enzyme assay to detect the production of urea directly proportional to the activity of Arginase II. Also: in the data most compounds retested in dose-response had high values. The format is functional. Conditions: 33.3 µM.

For assay [5], the target named is T3, Proteasome subunit beta (Trypanosoma cruzi) (UniProt O96673).
T3 sequence (whole entry): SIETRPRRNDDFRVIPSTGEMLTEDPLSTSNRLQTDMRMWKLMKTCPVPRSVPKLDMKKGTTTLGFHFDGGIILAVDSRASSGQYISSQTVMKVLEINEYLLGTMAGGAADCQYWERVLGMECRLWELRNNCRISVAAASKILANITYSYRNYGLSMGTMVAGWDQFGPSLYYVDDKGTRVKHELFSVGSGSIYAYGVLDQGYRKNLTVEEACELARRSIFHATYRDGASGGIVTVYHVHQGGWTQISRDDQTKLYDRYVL
Nature of the assay: Trypanosoma cruzi proteasome chymotrypsin-like activity (TcProtChymo) assay. Also: in the data most compounds retested in dose-response had high values. The format is functional. Particulars: 9.37 µM.

The species named for the next assay is Homo sapiens. Description: To identify inhibition of the IFN signalling (Jak-Stat) pathway via expression of an eGFP reporter gene under the control of an IFN-stimulated response element (ISRE) containing MxA promoter. Format: functional. Conditions: 30 µM.
Assay [6] has as its target T4, Tyrosyl-tRNA synthetase, putative (Trypanosoma cruzi (strain CL Brener)) (UniProt Q4DSP6).
T4 sequence (whole entry): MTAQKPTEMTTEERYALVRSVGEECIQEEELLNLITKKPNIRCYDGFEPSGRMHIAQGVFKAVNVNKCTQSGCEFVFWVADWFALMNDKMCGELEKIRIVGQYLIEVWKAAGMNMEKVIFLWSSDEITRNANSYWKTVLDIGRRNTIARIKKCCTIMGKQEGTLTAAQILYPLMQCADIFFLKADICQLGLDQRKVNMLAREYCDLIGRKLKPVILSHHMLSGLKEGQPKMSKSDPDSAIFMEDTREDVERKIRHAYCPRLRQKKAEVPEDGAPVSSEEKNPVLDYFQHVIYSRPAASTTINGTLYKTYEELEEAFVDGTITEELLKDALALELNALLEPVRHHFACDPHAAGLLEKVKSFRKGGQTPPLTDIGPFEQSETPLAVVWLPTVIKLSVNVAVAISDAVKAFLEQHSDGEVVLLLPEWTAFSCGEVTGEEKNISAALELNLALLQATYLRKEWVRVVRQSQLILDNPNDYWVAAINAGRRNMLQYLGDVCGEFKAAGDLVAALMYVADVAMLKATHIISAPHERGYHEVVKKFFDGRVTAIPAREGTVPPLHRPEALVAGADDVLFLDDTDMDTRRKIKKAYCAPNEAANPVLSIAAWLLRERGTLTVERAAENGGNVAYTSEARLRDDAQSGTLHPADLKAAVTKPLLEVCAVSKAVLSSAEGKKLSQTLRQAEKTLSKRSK
Nature of the assay: Trypanosoma cruzi tyrosyl tRNA synthetase (TcYRS) _High Tyrosine SOP. Also: in the data most compounds retested in dose-response had high values. Conditions: 30 µM. The format is functional.

The target in assay [7] is T4, Tyrosyl-tRNA synthetase, putative (Trypanosoma cruzi (strain CL Brener)). Nature of the assay: Trypanosoma cruzi tyrosyl tRNA synthetase (TcYRS) SOP. Format: functional. Conditions: 30 µM.
In assay [8] the target is Chromo domain-containing protein 1 (Saccharomyces cerevisiae (strain ATCC 204508 / S288c) (Baker's yeast)) (UniProt P32657). Description: ScCHD-1 Enzyme Inhibition Assay. Also: in the data most compounds retested in dose-response had high values. Particulars: 30 µM. Format: functional.
Sequence of Chromo domain-containing protein 1 (Saccharomyces cerevisiae (strain ATCC 204508 / S288c) (Baker's yeast)) (P32657 whole entry, the tested form may be a part): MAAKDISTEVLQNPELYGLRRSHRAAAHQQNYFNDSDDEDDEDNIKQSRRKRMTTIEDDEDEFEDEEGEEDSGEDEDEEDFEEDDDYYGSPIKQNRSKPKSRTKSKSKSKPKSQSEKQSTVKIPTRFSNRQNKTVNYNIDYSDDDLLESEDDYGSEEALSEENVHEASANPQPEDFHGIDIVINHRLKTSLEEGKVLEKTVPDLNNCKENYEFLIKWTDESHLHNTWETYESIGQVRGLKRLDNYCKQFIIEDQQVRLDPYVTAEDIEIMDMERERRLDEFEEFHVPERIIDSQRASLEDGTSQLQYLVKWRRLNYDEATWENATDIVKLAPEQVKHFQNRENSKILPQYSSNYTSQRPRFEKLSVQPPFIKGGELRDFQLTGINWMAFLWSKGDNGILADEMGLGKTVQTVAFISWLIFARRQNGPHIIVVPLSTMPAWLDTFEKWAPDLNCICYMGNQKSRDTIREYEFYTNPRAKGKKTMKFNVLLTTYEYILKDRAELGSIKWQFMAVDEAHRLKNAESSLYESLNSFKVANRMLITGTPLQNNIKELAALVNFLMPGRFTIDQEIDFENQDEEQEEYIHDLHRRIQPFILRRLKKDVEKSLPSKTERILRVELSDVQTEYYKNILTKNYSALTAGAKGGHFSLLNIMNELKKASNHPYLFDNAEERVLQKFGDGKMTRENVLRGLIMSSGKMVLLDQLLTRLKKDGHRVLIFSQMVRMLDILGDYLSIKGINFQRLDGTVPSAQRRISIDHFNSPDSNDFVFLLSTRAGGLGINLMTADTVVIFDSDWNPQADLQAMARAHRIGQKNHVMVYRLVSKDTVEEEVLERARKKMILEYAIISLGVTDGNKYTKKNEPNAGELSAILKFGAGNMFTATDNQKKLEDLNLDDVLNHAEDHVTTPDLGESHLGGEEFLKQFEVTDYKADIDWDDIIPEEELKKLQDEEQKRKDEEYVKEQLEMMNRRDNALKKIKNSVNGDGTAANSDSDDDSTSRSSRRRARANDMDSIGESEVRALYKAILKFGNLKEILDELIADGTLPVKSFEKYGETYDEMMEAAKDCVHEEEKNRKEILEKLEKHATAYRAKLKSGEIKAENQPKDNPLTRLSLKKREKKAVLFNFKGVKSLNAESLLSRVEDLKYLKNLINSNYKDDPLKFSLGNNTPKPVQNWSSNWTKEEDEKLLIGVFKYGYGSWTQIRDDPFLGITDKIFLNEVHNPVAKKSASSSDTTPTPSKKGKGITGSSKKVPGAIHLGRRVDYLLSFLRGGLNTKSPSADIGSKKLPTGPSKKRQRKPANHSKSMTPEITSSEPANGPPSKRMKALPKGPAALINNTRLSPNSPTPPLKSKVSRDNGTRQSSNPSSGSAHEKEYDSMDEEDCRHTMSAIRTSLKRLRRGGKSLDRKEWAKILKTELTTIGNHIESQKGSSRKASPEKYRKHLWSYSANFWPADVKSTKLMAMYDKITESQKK

Molecules are shown by their SMILES. For some assays here: Potency and affinity values are given separately.

Sequence of Protein translocase subunit SecA (Escherichia coli (strain K12)) (P10408 whole entry): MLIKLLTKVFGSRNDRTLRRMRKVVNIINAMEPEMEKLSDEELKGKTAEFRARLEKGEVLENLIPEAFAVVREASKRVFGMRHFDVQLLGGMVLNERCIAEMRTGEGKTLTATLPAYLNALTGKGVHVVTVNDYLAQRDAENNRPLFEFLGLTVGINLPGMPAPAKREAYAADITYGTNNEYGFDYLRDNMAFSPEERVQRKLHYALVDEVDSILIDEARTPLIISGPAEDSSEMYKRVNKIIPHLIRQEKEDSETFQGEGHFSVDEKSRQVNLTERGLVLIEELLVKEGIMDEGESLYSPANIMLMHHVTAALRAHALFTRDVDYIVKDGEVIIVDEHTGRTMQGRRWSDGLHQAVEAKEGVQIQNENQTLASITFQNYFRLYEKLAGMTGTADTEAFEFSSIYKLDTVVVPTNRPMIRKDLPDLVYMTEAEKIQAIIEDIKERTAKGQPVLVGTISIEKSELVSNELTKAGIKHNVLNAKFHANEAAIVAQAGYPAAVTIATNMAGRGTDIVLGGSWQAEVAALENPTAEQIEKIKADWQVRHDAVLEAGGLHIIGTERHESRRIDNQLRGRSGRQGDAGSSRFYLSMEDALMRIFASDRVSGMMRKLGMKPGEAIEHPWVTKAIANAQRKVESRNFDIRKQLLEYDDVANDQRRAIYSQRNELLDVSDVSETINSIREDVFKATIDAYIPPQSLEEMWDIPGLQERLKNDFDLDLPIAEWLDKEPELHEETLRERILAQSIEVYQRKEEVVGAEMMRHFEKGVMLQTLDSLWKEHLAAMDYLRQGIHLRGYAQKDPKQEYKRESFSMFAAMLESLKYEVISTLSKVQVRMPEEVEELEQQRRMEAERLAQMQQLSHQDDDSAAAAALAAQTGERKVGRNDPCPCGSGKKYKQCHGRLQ

On to `CC[C@@H]1N(Cc2ccsc2)CCC[C@]12CCC(=O)N2C`, for which the Percent Effect was -5.65% in assay [1]; 3.9% in [2]; -0.653% in assay [3]; -1.69% in the assay on Trypanosoma cruzi; 1.37% in assay [4]; 2.66% in [5]. In addition, the Percent Effect was 32.3% in the assay filed under Homo sapiens, -0.966% in assay [6], -12.5% in [7] and 0.966% in [8].

For `COCC(=O)N1CC[C@@H](O)[C@@H]1Cc1ccccc1`, the Percent Effect in assay [1] was -2.38%; in assay [2], 3.9%; in [3], -3.29%; in the assay with Trypanosoma cruzi it was 1.27%; in assay [4], -4.45%; in assay [5], 6.27%. The Percent Effect is -19.5% in the assay filed under Homo sapiens, -5.79% in assay [6], 0% in assay [7] and -0.374% in assay [8].

On to `CN1[C@H](CN2CCCC2)C[C@@H]2CN(C(=O)Cc3cccs3)CC[C@@H]21`, for which the Percent Effect in [1] is -2.98%; in [2] it was 16.9%; in assay [3] it was -1.33%; with Trypanosoma cruzi it was -3.56%; in assay [4], 0%; in assay [5] it was 5.75%. The Percent Effect in the assay filed under Homo sapiens is 2.07%; in assay [6] it was 7.73%; in [7], 2.5%; in assay [8], -11.2%.

For the compound `COC(=O)C1CCN(C(=O)c2ccc(NS(C)(=O)=O)c(C)c2)CC1`, the Percent Effect in [1] is -3.21%; in assay [2], -5.41%; in [3] it was -1.94%; in the assay with Trypanosoma cruzi it was -2.04%; in [4], -0.35%; in [5], 10.3%. Moreover, the Percent Effect in the assay filed under Homo sapiens is -0.596%; in assay [6], 3.72%; in assay [7], 0%; in assay [8] it was 0.629%.

As for `CSc1ccccc1C(C(=O)O)N1CCN(Cc2ccccn2)CC1` (stereo not given), the Percent Effect in assay [1] was -6%; in assay [2], 13.5%; in [3], 6.14%; in the assay with Trypanosoma cruzi, 9.21%; in assay [4] it was 60.5%; in assay [5], 10.8%. In addition, the Percent Effect in the assay listed under Homo sapiens is 14.2%; in [6], 6.92%; in assay [7], 19.5%; in [8], 0.128%.

In the case of `CN1CCCN(c2nccc(-c3c[nH]nc3C3CCCCC3)n2)CC1`, the Percent Effect was 2.25% in assay [1]; 8% in assay [2]; -4.76% in [3]; -6.22% with Trypanosoma cruzi; 1.33% in [4]; 24% in assay [5]. For the same compound, the Percent Effect in the assay filed under Homo sapiens is 23%; in assay [6], 0.526%; in assay [7] it was 2.56%; in assay [8] it was -14.2%.

In the case of `CCc1nc(CN(C)C2CCN(CCc3ccccn3)C2)no1` (stereo not given), the Percent Effect is -0.239% in assay [1]; 21.3% in assay [2]; -5.99% in assay [3]; 4.02% in the assay on Trypanosoma cruzi; -3.55% in assay [4]; 22.8% in [5]. The Percent Effect in the assay listed under Homo sapiens is 12.5%; in assay [6] it was 6.84%; in assay [7] it was 15.4%; in assay [8] it was -14.1%.

As to `CC(NCc1c(C(C)C)nn(C)c1N1CCOCC1)C(N)=O` (stereo not given), the Percent Effect in [1] was -5.06%; in [2], 7.69%; in assay [3] it was -15.9%; in the assay on Trypanosoma cruzi it was -3.66%; in assay [4], -1.23%; in assay [5], 14.8%. In addition, the Percent Effect was 16.4% in the assay filed under Homo sapiens, 0.478% in assay [6], 8.43% in assay [7] and -6.18% in assay [8].

As to `O=C(c1ccncc1)N1CCCC2(COCCN(c3ccccc3)C2)C1` (stereo not given), the Percent Effect in assay [1] was -5.29%; in assay [2] it was -1.3%; in assay [3], -2.94%; with Trypanosoma cruzi, -6.72%; in [4], -5.26%; in assay [5], 20%. In addition, the Percent Effect in the assay listed under Homo sapiens was 0.424%; in assay [6], 6.84%; in [7] it was 7.69%; in [8], -1.75%.

In the case of `COc1ccc(F)cc1CN1CCCC(c2cc(C(N)=O)[nH]n2)C1` (stereo not given), the Percent Effect in assay [1] is -3.96%; in [2], 5.33%; in assay [3], 5.92%; with Trypanosoma cruzi it was 1.81%; in assay [4] it was -2.22%; in assay [5], 1.61%. In addition, the Percent Effect was 8.51% in the assay listed under Homo sapiens, 3.68% in assay [6], 5.13% in [7] and -9.49% in assay [8].

For the compound `CC(C)N(Cc1nc2c(cnn2C)c(=O)[nH]1)c1ccccc1`, the Percent Effect in [1] is -2.48%; in [2], 10.3%; in assay [3] it was -5.08%; in the assay with Trypanosoma cruzi, 5.54%; in assay [4], 4.1%; in [5] it was 1.96%. The Percent Effect in the assay filed under Homo sapiens was 7.17%; in assay [6], 5.26%; in assay [7], 18.1%; in assay [8], -3.23%.
